In PubChem BioAssay (EPA / NIEHS) one finds outcome and AC50 data, which are given here for 13 compounds.

Inconclusive results are not listed. Where a structure was tested more than once in an assay, its records may differ in their call. Active and inactive are the calls of the source. Rule for the calls: active = hit-call score of the fitted dose curve at least 0.9, where 1 is the maximum; inconclusive = response in the unintended direction; inactive = score below 0.9.

The target of this experiment is rat Peripheral-type Benzodiazepine Receptor (PBR), Tspo (gene 24230) (UniProt P16257). The experiment is described as follows: NVS_MP_rPBR: NovaScreen (NVS) Membrane Protein Assay for rat Peripheral-type Benzodiazepine Receptor (PBR) (AID 2283335). The protocol: NVS_MP_rPBR is a biochemical, single-readout assay that uses extracted gene-proteins from Rat kidney membranes in a tissue-based cell-free assay. Measurements were taken 1 hour after chemical dosing in a 48-well plate.NVS_MP_rPBR is one of one assay component(s) measured or calculated from the NVS_MP_rPBR assay. It is designed to make measurements of radioligand binding, a form of binding reporter, as detected with scintillation counting signals by Filter-based radiodetection technology.Data from the assay component NVS_MP_rPBR was analyzed into 1 assay endpoint. This assay endpoint, NVS_MP_rPBR, was analyzed in the positive analysis fitting direction relative to DMSO as the negative control and baseline of activity. Using a type of binding reporter, loss-of-signal activity can be used to understand changes in the binding as they relate to the gene Tspo. Furthermore, this assay endpoint can be referred to as a primary readout, because the performed assay has only produced 1 assay endpoint. To generalize the intended target to other relatable targets, this assay endpoint is annotated to the transporter intended target family, where the subfamily is cholesterol transporter.
Chain of rat Peripheral-type Benzodiazepine Receptor (PBR), Tspo (gene 24230) (P16257 whole entry, looked up): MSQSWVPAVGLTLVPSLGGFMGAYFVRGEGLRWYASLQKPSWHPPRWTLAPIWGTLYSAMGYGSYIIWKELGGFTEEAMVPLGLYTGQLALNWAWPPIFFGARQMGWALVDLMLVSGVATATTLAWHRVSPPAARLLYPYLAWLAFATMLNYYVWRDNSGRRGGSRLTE
Binding assays used specific radioligands (tritiated, iodinated) with non-radioactive competitive displacement ligands in agonist or antagonist protocols (as indicated) and various reference compounds and inhibitors to titrate specific binding to receptors and transporters. Most enzyme assays (CYPs, kinases, phosphatases, proteases, HDACs) used recombinant protein and specific substrates (fluorescence mostly, some colorimetric and radioactive) and inhibitors, followed by a biochemical separation of substrate and product. All assays for the biochemical HTS were initially run in duplicate at a single concentration (10 uM for CYP450 assays and 25 uM for all others). […] Each assay was run with positive and negative controls, and concurrent controls on every plate. The follow-up (secondary) screen tested active chemical-pairs in concentration series, as well as a few additional assays not tested in the primary screen, some selected negative inactives, and several cases re-run in the concentration series for confirmatory purposes.
As to `Cc1ccccc1CO[C@@H]1C[C@@]2(C(C)C)CC[C@]1(C)O2`, the call was inactive.
On the same count and under the same terms, the value for `CC(C)(O)C(=O)Nc1ccc([N+](=O)[O-])c(C(F)(F)F)c1` was “inactive”.
For orientation: AC50 means the concentration at which the activity in the assay is half-maximal. Consider `Oc1ccc(C(c2ccc(O)cc2)(C(F)(F)F)C(F)(F)F)cc1`, for which the outcome was inactive and the AC50 was 6.31 µM (active).
As to `Cc1ccc(O)c(C)c1`, the compound was called inactive.
Consider `CCC(C)(c1ccc(O)cc1)c1ccc(O)cc1`, for which the AC50 is 6.5 µM (active) and the call was inactive.
Take `CC(C)(c1ccccc1)c1ccc(O)cc1`: the compound was called inactive.
On the same count and under the same terms, the value for `OCC(O)CO` was “inactive”.
For `Cc1cc2c3c(c1)C(c1ccccc1)=N[C@@H](NC(=O)c1ccncc1)C(=O)N3CC2`, the AC50 is 9.63 µM (active).
On to `CCOC(=O)C(O)(c1ccc(Cl)cc1)c1ccc(Cl)cc1`, for which the AC50 is 10 µM (active).
On the same count and under the same terms, then `Cc1cc(-c2ccc(N)c(C)c2)ccc1N`, with 13.7 µM (active).
For `CCSC(=O)N(CC)C1CCCCC1`, the compound was called inactive.
In the case of `CO/C=C(/C(=O)OC)c1ccccc1COc1cccc(C(F)(F)F)n1`, the AC50 was 0.189 µM (active).
As for `CCC(C)(CC)c1cc(NC(=O)c2c(OC)cccc2OC)on1`, the compound was classed as inactive.
